{"source": "the supplement of paper PMC12282887", "test_system": "E. coli BW25113 marRABp lux reporter", "assay": "promoter activity interaction Z-score (Lux/OD deviation from empty-vector control); higher = stronger promoter induction by the compound", "protocol": "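E. coli BW25113 (wild type or ΔmarA/ΔsoxS/Δrob) carrying pTU175 luxCDABE promoter reporters was grown in LB in 384-well plates at 37°C with each of 94 compounds at 4 two-fold concentrations, in biological duplicates. Luminescence and OD600 were read every 30 min for 12 h and integrated as AUC over 8 h (0-8 h WT, 1-9 h mutants). Lux AUC was divided by OD AUC; the interaction score is the residual of a Huber robust fit of each promoter against the empty-vector control, then Z-transformed per promoter.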", "note": "± gives the standard deviation of the averaged measurements.", "data": [{"smiles": "Cc1c(N)nc([C@H](CC(N)=O)NC[C@H](N)C(N)=O)nc1C(=O)N[C@H](C(=O)N[C@H](C)[C@@H](O)[C@H](C)C(=O)N[C@H](C(=O)NCCc1nc(-c2nc(C(=O)NCCC[S+](C)C)cs2)cs1)[C@@H](C)O)[C@@H](OC1OC(CO)C(O)C(O)C1OC1OC(CO)C(O)C(OC(N)=O)C1O)c1cnc[nH]1", "note": "(some centres undefined) [Bleomycin]", "values": [{"measurement": "promoter activity interaction Z-score", "setting": "0.038 µg/ml, genetic background: wild type", "value": "-0.417 ± 0.23"}, {"measurement": "promoter activity interaction Z-score", "setting": "0.038 µg/ml, genetic background: ΔmarA", "value": "-0.0394 ± 0.031"}, {"measurement": "promoter activity interaction Z-score", "setting": "0.038 µg/ml, genetic background: Δrob", "value": "-0.132 ± 0.16"}, {"measurement": "promoter activity interaction Z-score", "setting": "0.038 µg/ml, genetic background: ΔsoxS", "value": "0.0622 ± 0.095"}, {"measurement": "promoter activity interaction Z-score", "setting": "0.076 µg/ml, genetic background: wild type", "value": "0.0986 ± 0.2"}, {"measurement": "promoter activity interaction Z-score", "setting": "0.076 µg/ml, genetic background: ΔmarA", "value": "0.278 ± 0.39"}, {"measurement": "promoter activity interaction Z-score", "setting": "0.076 µg/ml, genetic background: Δrob", "value": "0.331 ± 0.28"}, {"measurement": "promoter activity interaction Z-score", "setting": "0.076 µg/ml, genetic background: ΔsoxS", "value": "0.321 ± 0.053"}, {"measurement": "promoter activity interaction Z-score", "setting": "0.15 µg/ml, genetic background: wild type", "value": "0.24 ± 0.21"}, {"measurement": "promoter activity interaction Z-score", "setting": "0.15 µg/ml, genetic background: ΔmarA", "value": "0.245 ± 0.13"}, {"measurement": "promoter activity interaction Z-score", "setting": "0.15 µg/ml, genetic background: Δrob", "value": "0.652 ± 0.46"}, {"measurement": "promoter activity interaction Z-score", "setting": "0.15 µg/ml, genetic background: ΔsoxS", "value": "0.457 ± 0.048"}, {"measurement": "promoter activity interaction Z-score", "setting": "0.3 µg/ml, genetic background: wild type", "value": "2.68 ± 0.29"}]}, {"smiles": "C[n+]1ccc(-c2cc[n+](C)cc2)cc1", "note": "[Paraquat]", "values": [{"measurement": "promoter activity interaction Z-score", "setting": "0.64 µg/ml, genetic background: wild type", "value": "0.0393 ± 0.059"}, {"measurement": "promoter activity interaction Z-score", "setting": "0.64 µg/ml, genetic background: ΔmarA", "value": "0.259 ± 0.056"}, {"measurement": "promoter activity interaction Z-score", "setting": "0.64 µg/ml, genetic background: Δrob", "value": "0.471 ± 0.061"}, {"measurement": "promoter activity interaction Z-score", "setting": "0.64 µg/ml, genetic background: ΔsoxS", "value": "0.397 ± 0.44"}, {"measurement": "promoter activity interaction Z-score", "setting": "1.3 µg/ml, genetic background: wild type", "value": "0.123 ± 0.012"}, {"measurement": "promoter activity interaction Z-score", "setting": "1.3 µg/ml, genetic background: ΔmarA", "value": "0.332 ± 0.16"}, {"measurement": "promoter activity interaction Z-score", "setting": "1.3 µg/ml, genetic background: Δrob", "value": "0.857 ± 0.029"}, {"measurement": "promoter activity interaction Z-score", "setting": "1.3 µg/ml, genetic background: ΔsoxS", "value": "0.407 ± 0.47"}, {"measurement": "promoter activity interaction Z-score", "setting": "2.6 µg/ml, genetic background: wild type", "value": "0.508 ± 0.11"}, {"measurement": "promoter activity interaction Z-score", "setting": "2.6 µg/ml, genetic background: ΔmarA", "value": "0.467 ± 0.19"}, {"measurement": "promoter activity interaction Z-score", "setting": "2.6 µg/ml, genetic background: Δrob", "value": "1.16 ± 0.33"}, {"measurement": "promoter activity interaction Z-score", "setting": "2.6 µg/ml, genetic background: ΔsoxS", "value": "0.215 ± 0.34"}, {"measurement": "promoter activity interaction Z-score", "setting": "5.1 µg/ml, genetic background: wild type", "value": "1.52 ± 0.99"}, {"measurement": "promoter activity interaction Z-score", "setting": "5.1 µg/ml, genetic background: ΔmarA", "value": "1.25 ± 0.44"}, {"measurement": "promoter activity interaction Z-score", "setting": "5.1 µg/ml, genetic background: Δrob", "value": "2.54 ± 0.066"}, {"measurement": "promoter activity interaction Z-score", "setting": "5.1 µg/ml, genetic background: ΔsoxS", "value": "0.698 ± 0.45"}]}]}
